Assay results: PubChem BioAssay (Tox21)
A number with no mark means an inactive call. Inconclusive results are not listed. Entries that show only a call come without a potency. Activity calls are given as the source filed them. Unless noted, calls come from the whole dose curve; as a rule, active = well fitted curve in the direction sought with a large enough effect in the repeat runs; inconclusive = weak or mixed curves; inactive = no such curve, though single readings can be large; an effect the other way counts as inactive or inconclusive.

Assays:
[1] = qHTS assay to identify small molecule agonists of the RXR signaling pathway - cell viability counter screen (AID 1159529); note: nearly all actives have a fitted effect of over 50% in size
Procedure, shortened: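 RXR-alpha-UAS-bla HEK 293T cells in medium with 2% charcoal-stripped FBS were pre-incubated 5 hr, then compound-treated 16 hr at 37 C. Viability was read by CellTiter-Glo luminescence in the same wells as the beta-lactamase assay, with tetraoctyl ammonium bromide as positive control.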

[2] = qHTS assay to identify small molecule antagonists of the retinoid acid receptor (RAR) signaling pathway - cell viability counter screen (AID 1159551); note: nearly all actives have a fitted effect of over 35% in size
Procedure, shortened: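 C3RL4 RARE-luciferase cells, 1,000/well, incubated overnight, then dosed with compound plus 1 uM retinol (final). After 6 hr at 37 C, viability read by CellTiter-Glo ATP luminescence following 30 min at room temperature.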

[3] = qHTS assay to identify small molecule antagonists of the retinoic acid receptor (RAR) signaling pathway (AID 1159552; note: nearly all actives have a fitted effect of over 50% in size)
Procedure, shortened: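 Retinol signaling pathway inhibitors screened in C3RL4 RARE-luciferase reporter cells seeded overnight at 37 C, then compounds added with 1 uM (final) retinol as pathway substrate. After 6 hr at 37 C, luciferase luminescence read after 30 min at room temperature.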

[4] = qHTS assay to identify small molecule agonists of the retinoic acid receptor (RAR) signaling pathway (AID 1159553); settings: C3RL4 RARE luciferase reporter, agonist, 6 h; activation: at 73.3 µM (top of the series)
Procedure, shortened: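 C3RL4 RARE-luciferase cells were seeded at 1,000/well and grown overnight at 37 C, then exposed to compounds for 6 hr at 37 C, 5% CO2. Luciferase reagent was added and luminescence was read after 30 min at room temperature.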

[5] = qHTS assay to identify small molecule antagonists of the estrogen related receptor (ERR) signaling pathway from Tox21 library - cell viability counter screen (AID 1224834); note: nearly all actives have a fitted effect of over 30% in size; note: potency is the fitted concentration of half-maximal effect
Procedure, shortened: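 ERR reporter cells, 2,000 per well, rested 6 h, then exposed to compound in DMSO for 17.5 hours at 37 C. Viability read as fluorescence after 30 min with CellTiter-Fluor.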

[6] = biological target: Luciferin 4-monooxygenase (Photinus pyralis) (UniProt P08659); assay: qHTS assay to identify small molecule inhibitors of firefly luciferase (AID 1224835); note: nearly all actives have a fitted effect of over 25% in size; note: potency is the fitted concentration of half-maximal effect
Chain of Luciferin 4-monooxygenase (Photinus pyralis) (P08659 whole entry, looked up): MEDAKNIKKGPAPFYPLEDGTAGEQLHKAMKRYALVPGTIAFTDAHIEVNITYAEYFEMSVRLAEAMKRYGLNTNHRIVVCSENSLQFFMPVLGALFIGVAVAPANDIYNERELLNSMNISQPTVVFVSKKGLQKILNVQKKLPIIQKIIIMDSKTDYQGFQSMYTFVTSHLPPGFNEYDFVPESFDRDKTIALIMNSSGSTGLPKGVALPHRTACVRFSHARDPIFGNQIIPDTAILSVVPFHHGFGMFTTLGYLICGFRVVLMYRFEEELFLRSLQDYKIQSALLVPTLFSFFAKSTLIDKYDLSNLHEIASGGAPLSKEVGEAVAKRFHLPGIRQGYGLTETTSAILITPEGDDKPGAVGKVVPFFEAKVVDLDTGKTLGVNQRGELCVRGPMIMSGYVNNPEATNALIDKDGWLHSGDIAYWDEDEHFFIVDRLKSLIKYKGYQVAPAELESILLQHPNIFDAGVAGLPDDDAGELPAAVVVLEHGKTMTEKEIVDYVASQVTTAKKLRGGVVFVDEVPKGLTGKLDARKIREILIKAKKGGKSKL
Procedure, shortened: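 Quantitative HTS format; KM concentrations of both substrates. Purified P. pyralis FLuc activity quantified from luminescence images.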

[7] = qHTS assay to identify small molecule agonists of the constitutive androstane receptor (CAR) signaling pathway - cell viability counter screen (AID 1224836); note: nearly all actives have a fitted effect of over 45% in size
Procedure, shortened: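 HepG2 cells stably carrying hCAR and a CYP2B6-2.2kb reporter; 15-concentration compounds plus PK11195 (final 0.75 uM), 23 hr at 37 C/5% CO2. Viability read by CellTiter-Fluor fluorescence.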

[8] = qHTS assay to identify small molecule antagonists of the constitutive androstane receptor (CAR) signaling pathway - cell viability counter screen (AID 1224837); note: nearly all actives have a fitted effect of over 45% in size
Procedure, shortened: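 HepG2 cells stably carrying hCAR and CYP2B6-2.2kb reporter, stimulated with 50 nM CITCO and compounds at 15 concentrations for 23 h at 37 C. Viability measured by CellTiter-Fluor fluorescence.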

[9] = qHTS assay to identify small molecule antagonists of the estrogen related receptor signaling pathway with the pleiotropic PPARgamma coactivator (PGC) from Tox21 10K library - cell viability counter screen (AID 1224840; active = well fitted cell-killing curve with a large enough effect in the repeat runs, not every such curve was filed as active; note: nearly all actives have a fitted effect of over 40% in size)
Procedure, shortened: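 PGC/ERR cells (2,000/well) plated 6 h, then compound-treated for 17.5 h at 37 C. Viability measured by CellTiter-Fluor fluorescence after 30 min at 37 C, multiplexed with the pathway assay.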

[10] = qHTS assay to identify small molecule antagonists of the estrogen related receptor signaling pathway with the pleiotropic PPARgamma coactivator (PGC) from Tox21 10K library (AID 1224841; call rule not given here; note: actives are mostly falling curves and most rising ones were filed inactive; nearly all actives have a fitted effect of over 50% in size)
Procedure, shortened: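 PGC/ERR cell line, 2,000 cells/well, pre-incubated 6 hours at 37 C, then exposed to compounds for 18 hours at 37 C; luciferase read with One-Glo luminescence after 30 min at room temperature.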

[11] = qHTS assay to identify small molecule agonists of the estrogen related receptor signaling pathway with the pleiotropic PPARgamma coactivator (PGC) from Tox21 10K library (AID 1224842); note: nearly all actives have a fitted effect of over 15% in size
Procedure, shortened: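 PGC/ERR reporter cells (NTP line) were seeded 2,000 per well, rested 6 h at 37 C/5% CO2, then pin-dosed with compounds in DMSO for 18 h at 37 C; luciferase read by One-Glo luminescence after 30 min at room temperature.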

[12] = qHTS assay to identify small molecule agonists of the hypoxia (HIF-1) signaling pathway - cell viability counter screen (AID 1224844; calls by dose curve; note: nearly all actives have a fitted effect of over 50% in size)
Procedure, shortened: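 HRE-bla ME-180 cells, 2,000/well in 0.5% dialyzed FBS medium, treated 17 h at 37C with compounds. Viability read in the same wells as the bla reporter, by CellTiter-Glo luminescence after 30 min at room temperature.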

[13] = qHTS assay to identify small molecule agonists of the hypoxia (HIF-1) signaling pathway (AID 1224846; active = well fitted activation curve with a large enough effect in the signal ratio in the repeat runs, not every such curve was filed as active; the % refers to the signal ratio)
Procedure, shortened: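 HRE-bla ME-180 beta-lactamase reporter cells in medium with 0.5% dialyzed FBS, pre-incubated 5 h then exposed to compounds 17 h at 37C, 5% CO2; reporter induction read with CCF4-AM FRET substrate.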

[14] = qHTS assay to identify small molecule agonists of H2AX - cell viability counter screen (AID 1224847; calls by dose curve; note: nearly all actives have a fitted effect of over 30% in size; note: potency is the fitted concentration of half-maximal effect)
Procedure, shortened: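 CHO-K1 cells plated overnight at 37C, then exposed 3 h at 37C to compounds at 15 concentrations (0.76% DMSO final). Viability by CellTiter-Glo luminescence after 30 min at room temperature.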

[15] = qHTS assay to identify small molecule antagonists of the estrogen related receptor (ERR) signaling pathway from Tox21 library (AID 1224848); note: nearly all actives have a fitted effect of over 50% in size
Procedure, shortened: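 Cells: ERR line, 2,000/well; 6 h preincubation 37 C/5% CO2. Cpd in DMSO via pin tool; 18 h, 37 C. ONE-Glo, 30 min RT, luminescence.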

[16] = qHTS assay to identify small molecule agonists of the estrogen related receptor (ERR) signaling pathway from Tox21 library (AID 1224849; calls by dose curve; note: nearly all actives have a fitted effect of over 15% in size)
Procedure, shortened: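 ERR reporter cells (NTP line) pre-incubated 6 hours at 37 C, then exposed to compounds for 18 hours at 37 C. ONE-Glo luciferase luminescence was read after 30 minutes at room temperature.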

[17] = biological target: Thyrotropin receptor (Homo sapiens) (UniProt P16473); assay: qHTS assay to identify small molecule agonists of the thyroid stimulating hormone receptor (TSHR) signaling pathway (AID 1224843; calls by dose curve; note: nearly all actives have a fitted effect of over 45% in size)
Chain of Thyrotropin receptor (Homo sapiens) (P16473 whole entry, looked up): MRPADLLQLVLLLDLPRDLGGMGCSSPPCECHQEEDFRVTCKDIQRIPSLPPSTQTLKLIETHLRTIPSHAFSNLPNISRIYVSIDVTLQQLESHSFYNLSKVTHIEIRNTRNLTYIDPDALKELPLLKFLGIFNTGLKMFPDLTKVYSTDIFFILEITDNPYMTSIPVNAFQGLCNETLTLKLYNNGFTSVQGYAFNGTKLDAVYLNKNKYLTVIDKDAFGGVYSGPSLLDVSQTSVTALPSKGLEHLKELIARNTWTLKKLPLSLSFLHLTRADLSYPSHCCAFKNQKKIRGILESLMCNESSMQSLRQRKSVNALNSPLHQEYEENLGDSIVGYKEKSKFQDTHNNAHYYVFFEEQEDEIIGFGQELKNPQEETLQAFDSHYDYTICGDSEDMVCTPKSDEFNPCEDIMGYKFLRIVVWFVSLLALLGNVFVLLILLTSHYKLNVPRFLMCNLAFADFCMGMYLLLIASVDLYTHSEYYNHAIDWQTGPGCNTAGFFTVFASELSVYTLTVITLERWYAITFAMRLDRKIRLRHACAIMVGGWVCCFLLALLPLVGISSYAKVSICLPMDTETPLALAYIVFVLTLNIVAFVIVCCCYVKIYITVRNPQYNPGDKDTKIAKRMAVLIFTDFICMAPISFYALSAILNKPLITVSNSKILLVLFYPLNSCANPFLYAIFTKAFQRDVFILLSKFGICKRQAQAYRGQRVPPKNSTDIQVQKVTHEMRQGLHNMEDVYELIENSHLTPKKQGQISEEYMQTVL
Procedure, shortened: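 TSHR-expressing HEK293 cells (800 per well) were exposed to compounds for 30 min at room temperature. cAMP was then detected by HTRF competition with cAMP-d2 and anti-cAMP cryptate, read after 1 h at room temperature. Fifteen concentrations, triplicate.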

[18] = qHTS assay to identify small molecule agonists of H2AX (AID 1224845; active = well fitted activation curve with a large enough effect in the signal ratio in the repeat runs, not every such curve was filed as active; the % refers to the signal ratio)
Procedure, shortened: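 Wild-type CHO-K1 cells plated overnight, then exposed 3 hr at 37C to compounds at 15 concentrations (0.76% DMSO). Lysed, then HTRF anti-pH2AX(S139)-cryptate/anti-H2AX-d2 detection after 24 hr at room temperature; emissions 665 and 620 nm.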

[19] = biological target: Nuclear receptor subfamily 1 group I member 3 (Homo sapiens) (UniProt Q14994); assay: qHTS assay to identify small molecule antagonists of the constitutive androstane receptor (CAR) signaling pathway (AID 1224838); note: nearly all actives have a fitted effect of over 40% in size
Chain of Nuclear receptor subfamily 1 group I member 3 (Homo sapiens) (Q14994 whole entry, looked up): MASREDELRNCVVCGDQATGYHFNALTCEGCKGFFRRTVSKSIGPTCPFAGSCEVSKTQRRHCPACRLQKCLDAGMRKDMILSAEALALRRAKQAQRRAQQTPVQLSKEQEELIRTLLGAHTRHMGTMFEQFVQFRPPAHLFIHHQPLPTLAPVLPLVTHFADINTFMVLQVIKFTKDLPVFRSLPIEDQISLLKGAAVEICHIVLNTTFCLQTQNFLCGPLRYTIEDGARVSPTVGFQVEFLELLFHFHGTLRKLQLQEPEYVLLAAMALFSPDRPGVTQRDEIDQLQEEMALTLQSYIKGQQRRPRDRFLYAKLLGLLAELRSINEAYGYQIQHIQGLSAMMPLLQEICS
Procedure, shortened: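 HepG2 cells stably carrying hCAR and a CYP2B6-2.2kb luciferase reporter, seeded 4 hrs before compound (15 concentrations). Stimulated with 50 nM CITCO for 24 hr at 37 C. ONE-Glo luminescence read after 30 min at room temperature.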

SMILES	outcome [1]	outcome [2]	Potency [3]	Potency [4]	Potency [5]	Potency [6]	outcome [7]	Potency [8]	outcome [9]	Potency [10]	outcome [11]	outcome [12]	outcome [13]	Potency [14]	Potency [15]	outcome [16]	outcome [17]	outcome [18]	Potency [19]
CCCCOC(=O)C(C)OC(=O)CCC (stereo not given)	inactive	inactive	inactive	inactive	inactive	inactive	inactive	inactive	inactive	inactive	inactive	inactive	inactive	inactive	inactive	inactive	–	–	–
Nc1ccnc(=O)[nH]1	inactive	inactive	inactive	inactive	inactive	inactive	inactive	inactive	inactive	–	–	inactive	inactive	inactive	–	–	inactive	inactive	–
CCC(C)(CCC(C)C)C(=O)[O-].CCC(C)(CCC(C)C)C(=O)[O-].[Zn+2] (stereo not given)	inactive	inactive	inactive	inactive	inactive	25.2 µM (active)	inactive	inactive	inactive	inactive	inactive	inactive	inactive	inactive	–	inactive	–	inactive	–
CC(C)CCC(=O)CCC(C)C	inactive	inactive	inactive	inactive	inactive	inactive	inactive	inactive	–	inactive	inactive	–	inactive	inactive	inactive	inactive	inactive	inactive	–
NC(=O)C1(N2CCCCC2)CCN(CCCC(=O)c2ccc(F)cc2)CC1	inactive	inactive	inactive	inactive	inactive	inactive	inactive	inactive	–	inactive	inactive	inactive	inactive	inactive	inactive	inactive	inactive	inactive	–
F[Si-2](F)(F)(F)(F)F	inactive	inactive	inactive	inactive	inactive	–	inactive	inactive	inactive	inactive	inactive	–	inactive	inactive	inactive	inactive	–	inactive	–
C=C(C)C(=O)OC	inactive	inactive	inactive	inactive	inactive	–	inactive	inactive	inactive	inactive	inactive	inactive	–	inactive	inactive	inactive	inactive	inactive	inactive
O=C(c1ccc2c(c1)C(=O)OC2=O)c1ccc2c(c1)C(=O)OC2=O	inactive	inactive	inactive	inactive	inactive	inactive	inactive	inactive	–	–	–	inactive	inactive	inactive	–	–	inactive	inactive	–
CC(C)C(=O)Nc1cccc(C(F)(F)F)c1	inactive	inactive	inactive	inactive	inactive	–	inactive	inactive	–	inactive	inactive	inactive	inactive	inactive	inactive	inactive	–	inactive	inactive
COC(=O)CCC(=O)O	inactive	inactive	inactive	inactive	inactive	inactive	inactive	inactive	–	–	–	–	inactive	inactive	–	–	inactive	inactive	–
COc1ccc(N=Nc2cc(C)c(N=Nc3ccc(S(=O)(=O)O)cc3)cc2OC)cc1	inactive	inactive	inactive	inactive	19.3 µM (active)	44.8 µM (active)	–	–	–	–	–	–	inactive	101 µM (active)	–	–	–	inactive	inactive
c1ccccc1	inactive	inactive	inactive	inactive	inactive	inactive	inactive	inactive	–	inactive	inactive	–	inactive	inactive	inactive	inactive	inactive	inactive	–
CCCCCCCC/C=C\CCCCCCCC(=O)OC[C@@H](O)[C@H]1OC[C@H](O)[C@H]1O	inactive	inactive	inactive	inactive	inactive	inactive	inactive	inactive	inactive	–	–	inactive	inactive	inactive	–	–	–	–	–
Nc1ccc(C(=O)OCC(O)CO)cc1 (stereo not given)	inactive	inactive	inactive	inactive	inactive	inactive	inactive	inactive	–	inactive	inactive	–	inactive	inactive	inactive	inactive	inactive	inactive	–
O=C(O)/C=C/c1ccccc1	inactive	inactive	inactive	inactive	inactive	inactive	inactive	inactive	–	inactive	inactive	inactive	inactive	–	inactive	inactive	inactive	inactive	–
C1CCN2C[C@@H]3C[C@@H](CN4CCCC[C@@H]34)[C@H]2C1	inactive	inactive	inactive	inactive	inactive	–	inactive	inactive	inactive	inactive	inactive	inactive	–	inactive	inactive	inactive	–	inactive	inactive
O=S(=O)(O)CCO	inactive	inactive	inactive	inactive	inactive	inactive	inactive	inactive	inactive	–	–	inactive	–	inactive	–	–	–	inactive	–
